Consider one sequence from PMC7862700, “An all-to-all approach to the identification of sequence-specific readers for epigenetic DNA modifications on cytosine”.

Experiment in all cases: DAPPL (digital affinity profiling via proximity ligation, sequencing); 10 mM Tris-HCl pH 7.5, 50 mM NaCl, 1 mM DTT, 4% glycerol, room temperature, 30 min; GST-TFs on glutathione beads, 16-mer random dsDNA library, 0.1% formaldehyde crosslink after washing; high values mean tight binding
What all share (conditions): protein: recombinant; tags: N-terminal GST; dsDNA, one strand shown

One test concerns the target T1, ELK1 (Homo sapiens, UniProt P19419 1-428).
T1 sequence: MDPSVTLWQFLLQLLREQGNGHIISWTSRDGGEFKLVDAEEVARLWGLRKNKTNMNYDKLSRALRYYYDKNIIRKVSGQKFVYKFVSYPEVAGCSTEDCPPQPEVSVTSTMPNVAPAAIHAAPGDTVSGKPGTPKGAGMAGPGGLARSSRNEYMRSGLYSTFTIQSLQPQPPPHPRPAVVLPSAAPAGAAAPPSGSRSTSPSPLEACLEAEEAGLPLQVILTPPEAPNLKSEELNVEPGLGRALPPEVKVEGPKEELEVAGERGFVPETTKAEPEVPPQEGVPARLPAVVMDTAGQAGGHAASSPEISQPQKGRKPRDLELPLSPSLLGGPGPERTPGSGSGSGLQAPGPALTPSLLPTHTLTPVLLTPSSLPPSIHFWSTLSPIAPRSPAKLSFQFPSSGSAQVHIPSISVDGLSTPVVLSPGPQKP
A digest of the protocol: (§1)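 GST fusions of human transcription factors were expressed in yeast and captured with glutathione beads. Once given DNA barcodes and pooled alongside a tag-only sample, they were incubated for 30 min at room temperature with 200 nmole of a random double-stranded 16-mer DNA library in Tris/NaCl/DTT/glycerol buffer, then washed, crosslinked (0.1% formaldehyde), proximity-ligated, PCR-amplified and sequenced on an Illumina NextSeq500. The binding signal of each hexamer is its read frequency for a factor divided by its frequency for the tag-only sample.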

A further test addresses T2, GABPA (Homo sapiens, UniProt Q06546 1-454).
T2 sequence: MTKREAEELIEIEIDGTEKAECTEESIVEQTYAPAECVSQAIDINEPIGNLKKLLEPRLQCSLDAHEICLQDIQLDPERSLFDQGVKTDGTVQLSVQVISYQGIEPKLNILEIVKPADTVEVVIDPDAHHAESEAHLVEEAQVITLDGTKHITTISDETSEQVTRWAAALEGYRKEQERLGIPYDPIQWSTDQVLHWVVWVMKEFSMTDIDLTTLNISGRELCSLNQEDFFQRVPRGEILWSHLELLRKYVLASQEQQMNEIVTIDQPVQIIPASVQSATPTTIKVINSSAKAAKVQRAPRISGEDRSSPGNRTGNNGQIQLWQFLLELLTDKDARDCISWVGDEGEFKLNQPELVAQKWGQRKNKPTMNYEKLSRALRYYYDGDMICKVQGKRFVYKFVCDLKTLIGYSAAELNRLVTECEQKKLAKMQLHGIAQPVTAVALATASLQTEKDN
A digest of the protocol: as §1

The target in the next test is T3, ERG (Homo sapiens, UniProt P11308 1-479).
T3 sequence: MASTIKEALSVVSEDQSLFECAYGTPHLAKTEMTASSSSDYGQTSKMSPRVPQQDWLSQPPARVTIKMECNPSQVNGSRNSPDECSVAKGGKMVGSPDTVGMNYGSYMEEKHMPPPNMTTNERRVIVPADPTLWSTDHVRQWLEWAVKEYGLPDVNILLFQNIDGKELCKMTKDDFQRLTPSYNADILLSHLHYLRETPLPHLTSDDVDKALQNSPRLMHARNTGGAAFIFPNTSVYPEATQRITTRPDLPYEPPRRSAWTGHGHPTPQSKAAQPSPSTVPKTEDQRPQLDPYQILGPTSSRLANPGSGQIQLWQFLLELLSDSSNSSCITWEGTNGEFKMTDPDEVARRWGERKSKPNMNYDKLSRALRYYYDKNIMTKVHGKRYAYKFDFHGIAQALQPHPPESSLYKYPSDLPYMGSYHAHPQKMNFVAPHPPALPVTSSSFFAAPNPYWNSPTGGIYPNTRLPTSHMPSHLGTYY
The gist of the method: as §1

For another test, the target named is ELF1 (Homo sapiens, UniProt P32519 1-619). The gist of the method:
as §1

The target in another test is T4, EHF (Homo sapiens, UniProt Q9NZC4 1-300).
T4 sequence: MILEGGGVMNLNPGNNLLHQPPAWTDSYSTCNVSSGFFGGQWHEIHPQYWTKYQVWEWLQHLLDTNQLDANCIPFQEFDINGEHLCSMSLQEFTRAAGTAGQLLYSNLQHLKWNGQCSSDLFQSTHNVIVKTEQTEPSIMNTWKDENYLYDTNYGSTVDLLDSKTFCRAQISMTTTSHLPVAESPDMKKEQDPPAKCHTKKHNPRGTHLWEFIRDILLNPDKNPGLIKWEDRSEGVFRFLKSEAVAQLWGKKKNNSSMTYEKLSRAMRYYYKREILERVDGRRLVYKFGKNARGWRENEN
A digest of the protocol: as §1

For another test, the target named is SPI1 (Homo sapiens, UniProt P17947 1-270). The gist of the method:
as §1

For the next test, the target named is SPIB (Homo sapiens, UniProt Q01892 1-262). The gist of the method:
as §1

In a further test the target is T5, FEV (Homo sapiens, UniProt Q99581 1-238).
T5 sequence: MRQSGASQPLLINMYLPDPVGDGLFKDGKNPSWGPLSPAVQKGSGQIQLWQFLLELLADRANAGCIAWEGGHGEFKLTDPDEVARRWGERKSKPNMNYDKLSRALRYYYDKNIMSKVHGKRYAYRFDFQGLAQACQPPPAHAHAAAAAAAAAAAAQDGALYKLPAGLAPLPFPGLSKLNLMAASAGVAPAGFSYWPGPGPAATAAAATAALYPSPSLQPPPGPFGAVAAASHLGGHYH
A digest of the protocol:
as §1

Another test deals with ETV5 (Homo sapiens, UniProt P41161 1-510). The gist of the method: as §1
Chain of ETV5 (P41161 whole entry): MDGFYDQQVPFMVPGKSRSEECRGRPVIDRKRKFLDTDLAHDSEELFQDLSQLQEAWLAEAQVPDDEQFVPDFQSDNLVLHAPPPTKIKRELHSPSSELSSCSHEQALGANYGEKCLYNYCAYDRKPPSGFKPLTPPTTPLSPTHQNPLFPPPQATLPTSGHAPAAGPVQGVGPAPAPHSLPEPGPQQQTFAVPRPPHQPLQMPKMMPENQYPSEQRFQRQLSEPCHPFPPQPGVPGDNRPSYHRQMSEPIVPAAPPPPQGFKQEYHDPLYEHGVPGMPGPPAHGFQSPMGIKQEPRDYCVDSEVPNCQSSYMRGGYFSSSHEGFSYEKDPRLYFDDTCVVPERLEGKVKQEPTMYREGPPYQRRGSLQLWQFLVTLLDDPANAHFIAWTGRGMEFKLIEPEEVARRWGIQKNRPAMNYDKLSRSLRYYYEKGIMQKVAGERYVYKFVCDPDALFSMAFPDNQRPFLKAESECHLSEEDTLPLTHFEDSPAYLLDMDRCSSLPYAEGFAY
In another test the target is ELF4 (Homo sapiens, UniProt Q99607 1-663). The gist of the method:
as §1

Chain of SPIB (Q01892 whole entry): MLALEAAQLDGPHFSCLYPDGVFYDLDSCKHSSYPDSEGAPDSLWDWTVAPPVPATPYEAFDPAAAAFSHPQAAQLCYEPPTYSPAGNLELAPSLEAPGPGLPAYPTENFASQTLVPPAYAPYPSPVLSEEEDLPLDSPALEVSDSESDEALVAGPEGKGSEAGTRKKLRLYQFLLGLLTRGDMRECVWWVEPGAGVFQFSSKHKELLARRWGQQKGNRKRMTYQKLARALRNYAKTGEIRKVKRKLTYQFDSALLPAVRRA
Chain of ELF4 (Q99607 whole entry): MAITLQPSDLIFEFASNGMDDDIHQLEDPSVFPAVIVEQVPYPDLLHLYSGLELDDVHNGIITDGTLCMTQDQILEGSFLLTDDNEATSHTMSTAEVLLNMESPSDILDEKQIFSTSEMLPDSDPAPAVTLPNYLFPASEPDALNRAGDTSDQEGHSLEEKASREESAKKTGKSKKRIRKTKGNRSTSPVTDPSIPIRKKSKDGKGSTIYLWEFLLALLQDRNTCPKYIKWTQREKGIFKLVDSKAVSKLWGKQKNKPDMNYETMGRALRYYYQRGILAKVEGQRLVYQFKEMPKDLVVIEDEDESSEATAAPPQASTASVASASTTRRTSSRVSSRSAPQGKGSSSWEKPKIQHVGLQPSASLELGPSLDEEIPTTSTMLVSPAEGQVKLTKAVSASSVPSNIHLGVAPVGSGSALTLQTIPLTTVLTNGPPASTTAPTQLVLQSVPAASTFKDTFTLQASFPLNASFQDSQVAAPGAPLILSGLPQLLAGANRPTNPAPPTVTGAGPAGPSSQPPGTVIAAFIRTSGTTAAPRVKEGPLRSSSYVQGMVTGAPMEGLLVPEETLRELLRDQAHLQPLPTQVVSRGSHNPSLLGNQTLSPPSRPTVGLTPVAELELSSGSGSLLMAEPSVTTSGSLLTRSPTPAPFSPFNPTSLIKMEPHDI
Chain of ELF1 (P32519 whole entry): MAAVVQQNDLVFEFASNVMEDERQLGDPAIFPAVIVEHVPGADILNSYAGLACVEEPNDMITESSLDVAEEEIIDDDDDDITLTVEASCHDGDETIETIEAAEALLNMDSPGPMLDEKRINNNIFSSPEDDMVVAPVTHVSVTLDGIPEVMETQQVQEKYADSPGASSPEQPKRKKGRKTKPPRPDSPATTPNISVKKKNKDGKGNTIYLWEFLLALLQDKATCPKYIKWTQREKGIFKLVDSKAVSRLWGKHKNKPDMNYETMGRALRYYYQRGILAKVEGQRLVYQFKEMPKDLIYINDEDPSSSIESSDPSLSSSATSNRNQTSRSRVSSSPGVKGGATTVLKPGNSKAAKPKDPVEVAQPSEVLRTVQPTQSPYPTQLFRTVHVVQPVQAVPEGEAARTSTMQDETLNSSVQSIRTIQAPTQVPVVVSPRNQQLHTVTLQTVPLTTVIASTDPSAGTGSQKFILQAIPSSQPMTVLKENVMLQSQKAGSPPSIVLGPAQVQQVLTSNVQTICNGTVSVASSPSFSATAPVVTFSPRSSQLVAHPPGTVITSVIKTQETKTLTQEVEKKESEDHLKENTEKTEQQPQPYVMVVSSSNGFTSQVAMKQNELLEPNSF

TCAAGT: the binding signal is 1.14 fold enrichment (6-mer frequency, TF over GST control) in the test with ELK1; 1.07 fold enrichment (6-mer frequency, TF over GST control) in the test with GABPA; 1.04 fold enrichment (6-mer frequency, TF over GST control) with ERG; 1.02 fold enrichment (6-mer frequency, TF over GST control) in the test with ELF1; 1.12 fold enrichment (6-mer frequency, TF over GST control) with EHF; 1.06 fold enrichment (6-mer frequency, TF over GST control) with SPI1. Moreover, the binding signal with SPIB is 1.08 fold enrichment (6-mer frequency, TF over GST control); with FEV, 1.05 fold enrichment (6-mer frequency, TF over GST control); with ETV5, 1.07 fold enrichment (6-mer frequency, TF over GST control); with ELF4, 1.13 fold enrichment (6-mer frequency, TF over GST control).
